Hit rate of the full screen: of about 310,000 compounds, about 14,000 (4.5%) showed an effect of 50% or more. The effect is printed as a negative number. Shown is part of a subset that was picked to be rich in strong results.
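Note: peak tail current of the secondary pulse compared with the same well before compound.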

Chain of human ether-à-go-go-related gene (hERG) potassium channel (Q12809 whole entry, looked up): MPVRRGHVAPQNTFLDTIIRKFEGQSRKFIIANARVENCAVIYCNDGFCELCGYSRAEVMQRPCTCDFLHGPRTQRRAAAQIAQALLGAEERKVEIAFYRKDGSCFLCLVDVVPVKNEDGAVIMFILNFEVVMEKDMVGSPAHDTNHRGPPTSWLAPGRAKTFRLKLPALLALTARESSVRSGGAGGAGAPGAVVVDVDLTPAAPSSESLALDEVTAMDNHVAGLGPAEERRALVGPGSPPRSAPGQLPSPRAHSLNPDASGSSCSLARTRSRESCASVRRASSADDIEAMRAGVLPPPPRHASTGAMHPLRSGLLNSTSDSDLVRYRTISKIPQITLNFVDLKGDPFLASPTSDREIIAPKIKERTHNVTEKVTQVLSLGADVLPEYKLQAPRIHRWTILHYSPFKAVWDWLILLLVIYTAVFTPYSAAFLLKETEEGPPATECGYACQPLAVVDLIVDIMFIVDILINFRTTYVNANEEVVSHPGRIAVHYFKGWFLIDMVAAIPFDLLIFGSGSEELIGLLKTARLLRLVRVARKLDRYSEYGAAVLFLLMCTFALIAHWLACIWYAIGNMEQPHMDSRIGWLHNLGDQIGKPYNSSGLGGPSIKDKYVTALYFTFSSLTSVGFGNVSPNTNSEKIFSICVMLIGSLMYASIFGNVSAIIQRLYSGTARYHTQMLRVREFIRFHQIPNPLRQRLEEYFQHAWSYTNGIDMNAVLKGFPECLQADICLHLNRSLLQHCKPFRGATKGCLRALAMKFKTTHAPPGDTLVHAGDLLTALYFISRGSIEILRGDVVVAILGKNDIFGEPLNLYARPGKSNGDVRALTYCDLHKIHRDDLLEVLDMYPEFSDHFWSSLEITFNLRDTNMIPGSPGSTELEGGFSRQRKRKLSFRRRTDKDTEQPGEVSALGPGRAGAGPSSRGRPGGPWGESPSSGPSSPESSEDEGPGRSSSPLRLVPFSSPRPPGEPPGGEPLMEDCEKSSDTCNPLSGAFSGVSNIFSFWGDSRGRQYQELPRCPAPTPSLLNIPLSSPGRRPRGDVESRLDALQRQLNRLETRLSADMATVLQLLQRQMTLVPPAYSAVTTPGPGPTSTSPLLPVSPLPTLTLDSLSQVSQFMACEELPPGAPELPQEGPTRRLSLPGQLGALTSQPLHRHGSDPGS

The assay has as its target human ether-à-go-go-related gene (hERG) potassium channel (human, UniProt Q12809). Nature of the assay: primary screen, population patch clamp on CHO cells stably expressing hERG; higher = less effect of the substance.
Regarding `CCOc1ccc(-n2cnnn2)cc1S(=O)(=O)Nc1c(C)cccc1C`, the “hERG current change (%, negative = inhibition) at 10uM” value is given as -19.4%.

Turning to `CCC(CNc1cc(OC)cc2cccnc12)NC1CCCCC1` (centres unmarked), the “hERG current change (%, negative = inhibition) at 10uM” value was -26.2%. As to `O=C(COc1ccccc1Cl)Nc1cccc(S(=O)(=O)NC2=NCCCCC2)c1`, the “hERG current change (%, negative = inhibition) at 10uM” value is -5.14%. In the case of `O=C(CSC1=NCCN1)Nc1ccccc1[N+](=O)[O-]` it was 11.2%; in that of `O=C(COC(=O)c1cccs1)Nc1ccc(F)c(F)c1`, 12.2%. In the case of `Cc1nc(N(C)Cc2ccccc2)c2nnn(Cc3ccccc3)c2n1` it was -37.9%; in that of `COc1ccc(-n2nc(C(=O)NCC(=O)N3CCN(c4ccccc4OC)CC3)c3ccccc3c2=O)c(OC)c1`, -18.4%; in that of `O=C(NCCCn1ccnc1)C(=O)NCC(c1ccco1)N1CCN(c2ccccc2)CC1` (centres unmarked), 1.01%. On to `CN(C)CCN(C(=O)CCS(=O)(=O)c1ccccc1)c1nc2cc3c(cc2s1)OCO3.Cl`, for which the “hERG current change (%, negative = inhibition) at 10uM” value is 7.43%.

`CN(C)CCOCCOc1ccc(Cl)c2ccccc12.O=C(O)C(=O)O`: the “hERG current change (%, negative = inhibition) at 10uM” value was -44.5%.

Turning to `COc1cc(Cl)cc(C#N)c1OCC(=O)O`, the “hERG current change (%, negative = inhibition) at 10uM” value is recorded as 11%. For `CCCCc1c(C)nc2ccccc2c1SCCC#N`, the “hERG current change (%, negative = inhibition) at 10uM” value is -50.6%.

Take `Cc1cc(C(=O)CN2CCCC2)c(C)n1-c1ccc(Cl)cc1`: the “hERG current change (%, negative = inhibition) at 10uM” value is given as 7.43%. In the case of `Cc1nnc(NC(=O)CSc2nnc(CNC(=O)C34CC5CC(CC(C5)C3)C4)n2C2CCCCC2)s1` it was 2.98%.

As to `COC(=O)/C(=C\Nc1ccccc1)NC(=O)c1ccc(Cl)cc1Cl`, the “hERG current change (%, negative = inhibition) at 10uM” value is reported as -17.2%. For the compound `Cc1ccc(NC(=O)c2nsc(Cl)c2Cl)cc1`, the “hERG current change (%, negative = inhibition) at 10uM” value is 5.34%. In the case of `CN(C)c1cc2c(cc1NS(=O)(=O)c1ccccc1)n(C)c(=O)n2C` it was 10.5%.

On to `CCCCOc1cc(C(=O)OCCN(CC)CC)ccc1N.Cl`, for which the “hERG current change (%, negative = inhibition) at 10uM” value was -53.6%.

Turning to `CCCn1c(=N)n(CC(O)COc2ccc(C)cc2)c2ccccc21.Cl` (centres unmarked), the “hERG current change (%, negative = inhibition) at 10uM” value was -89%.

Regarding `CC(C)C[C@H]1CN=C(Nc2ccccc2)N1CCC1CCCCC1`, the “hERG current change (%, negative = inhibition) at 10uM” value is on record as -61.5%. On to `Cc1ccc(CNC(=O)CNC(=O)c2ccc(Br)o2)cc1`, for which the “hERG current change (%, negative = inhibition) at 10uM” value is reported as 5.03%. Consider `CCC(=O)N1CCc2cc(S(=O)(=O)N3CCc4ccccc43)ccc21`, for which the “hERG current change (%, negative = inhibition) at 10uM” value is 2.61%.

Take `CC1(C)Cc2nc3oc4c(NCc5ccccc5)ncnc4c3cc2CO1`: the “hERG current change (%, negative = inhibition) at 10uM” value is reported as -10.7%. Consider `N#Cc1ccc(OCC(=O)N2CCN(S(=O)(=O)c3cccc(Cl)c3)CC2)cc1`, for which the “hERG current change (%, negative = inhibition) at 10uM” value is listed as -71.4%. Regarding `CC1=C(C(=O)OCC2CCCO2)C(c2cccc(C(F)(F)F)c2)C2=C(CC(c3ccco3)CC2=O)N1` (centres unmarked), the “hERG current change (%, negative = inhibition) at 10uM” value is recorded as 6.09%. Turning to `COc1ccc(CN(CC(=O)NC2CCCC2)C(=O)c2ccc(-c3ccccc3)[nH]2)cc1`, the “hERG current change (%, negative = inhibition) at 10uM” value amounted to -19.9%. In the case of `COc1ccc(CNCCc2cccc(F)c2)c2ccccc12.O=C(O)C(=O)O` it was -74%; in that of `COc1ccccc1N1CCN(C(=O)Nc2cccc(Cl)c2)CC1`, -28.2%; in that of `CCc1cc2c(=O)n(Cc3ccco3)c(SCC(=O)N(C)C3CCS(=O)(=O)C3)nc2s1` (centres unmarked), -79.1%. In the case of `COc1cccc(-c2nn(-c3ccc(C)cc3)cc2C(=O)N(C)CC(=O)Nc2cccc(F)c2)c1` it was 0.34%; in that of `COc1ccc(-c2cn[nH]c2-c2ccc(OCC(=O)NN)cc2O)cc1`, 17.4%; in that of `COc1ccc([N+](=O)[O-])cc1NCc1ccccc1.O=C(O)C(=O)O`, 2.96%.

Regarding `O=C(c1ccc(=O)[nH]c1)N1CCN(S(=O)(=O)c2cc(C(F)(F)F)ccc2Cl)CC1`, the “hERG current change (%, negative = inhibition) at 10uM” value is -13.4%. Turning to `CNC(=S)N/N=C/c1ccccc1OCC(=O)O`, the “hERG current change (%, negative = inhibition) at 10uM” value is reported as 18.4%.

With `O=C(Nc1ccnn1C1CCN(CCCc2ccccc2)CC1)c1ccccc1Cl`, the “hERG current change (%, negative = inhibition) at 10uM” value is given as -82.2%. In the case of `CSc1ccc2c(c1)C(N1CCN(C)CC1)Cc1ccccc1S2.O=C([O-])/C=C\C(=O)[O-]` (centres unmarked) it was -65.2%.

`CCCCn1c(SCC(=O)Nc2ccc(NC(C)=O)cc2)nc2ccccc2c1=O`: the “hERG current change (%, negative = inhibition) at 10uM” value is -2.55%. In the case of `Cc1cc(C(=O)OCC(=O)c2ccc(Cl)c([N+](=O)[O-])c2)c2cccc(C)c2n1` it was 6.36%; in that of `C#CCOCCOCCOCCNc1nc(N2CCN(C(=O)Cn3cc(CC(C)O)nn3)CC2)nc(N2CCN(C(=O)Cn3cc(CC(C)O)nn3)CC2)n1` (centres unmarked), -7.58%; in that of `COc1ccccc1-c1noc(Cn2cc(S(=O)(=O)N3CCCC3)ccc2=O)n1`, -3.72%.

Regarding `O=C(NC1CCCCCC1)C1CCN(S(=O)(=O)c2c(Cl)cccc2Cl)CC1`, the “hERG current change (%, negative = inhibition) at 10uM” value is 11.6%.

For the compound `COc1ccc(-c2cc3c(=O)n(CC(=O)Nc4cccc(Cl)c4)nc(C)n3n2)cc1`, the “hERG current change (%, negative = inhibition) at 10uM” value is listed as 14.8%.

`O=C(NCc1ccccc1)N1CCC(n2cnc3cc(F)ccc32)CC1`: the “hERG current change (%, negative = inhibition) at 10uM” value is recorded as -64.3%. In the case of `N#Cc1c(N)nc2c(c1-c1ccncc1)CCCCC2`, the “hERG current change (%, negative = inhibition) at 10uM” value is given as -12.3%. `COc1ccc(-c2ccc(Nc3ccc(C(=O)N4CCOCC4)cc3)nn2)cc1OC`: the “hERG current change (%, negative = inhibition) at 10uM” value is -5.3%. With `CCCc1c(C(=O)NNc2cc(C(F)(F)F)ccc2Cl)cnn1-c1ccccc1`, the “hERG current change (%, negative = inhibition) at 10uM” value was found to be 0.78%. In the case of `COc1ccc(Cn2c(SC)nc3ccccc32)cc1[N+](=O)[O-]` it was 13.9%; in that of `Cc1nn(CC(=O)Nc2ccc(Cl)c(S(=O)(=O)N(C)C)c2)c(C)c1[N+](=O)[O-]`, -61.3%. In the case of `O=c1c2[nH]c3cccc(Cl)c3c2ncn1CCN1CCCCC1` it was -21.9%; in that of `CCOC(=O)c1c(CSc2ccccc2)n(C)c2cc(Br)c(OCC(O)CNC(CO)(CO)CO)cc12` (centres unmarked), 2.71%.

Turning to `Cc1ccc(Nc2cc(C)c3c(O)cccc3n2)cc1C.Cl`, the “hERG current change (%, negative = inhibition) at 10uM” value is 19%. In the case of `CCOC(=O)C1=C(c2cccc(Oc3ccccc3)c2)NC(=S)NC1C` (centres unmarked) it was -15.8%. In the case of `O=C1c2ccccc2C(=O)N1Cc1ccco1` it was -3.32%; in that of `CCOC(=O)c1c(NC(=O)CCS(=O)(=O)c2ccccc2)sc2c1CC(C)(C)NC2(C)C`, -44.9%. In the case of `CC1CCN(C(=O)c2nc[nH]c2C(=O)OCCNC(=O)OC(C)(C)C)CC1` it was 4.23%. In the case of `NC(=O)Cn1c(=O)n(CCCC(=O)NC2CCN(Cc3ccccc3)CC2)c(=O)c2ccccc21`, the “hERG current change (%, negative = inhibition) at 10uM” value is -6.48%. `O=C(c1ccco1)n1nc(-c2ccccc2)nc1SCc1ccccc1`: the “hERG current change (%, negative = inhibition) at 10uM” value is 3.93%.

Turning to `CCOC(=O)COc1ccc(N)cc1CC(NC(C)=O)(C(=O)OCC)C(=O)OCC`, the “hERG current change (%, negative = inhibition) at 10uM” value was -72.7%. Regarding `O=C1NC(=S)NC(=O)C12C(c1ccc(F)cc1)NC(=S)NC2c1ccc(F)cc1` (centres unmarked), the “hERG current change (%, negative = inhibition) at 10uM” value worked out at -4.14%. As to `CCn1c(CS(=O)Cc2ccc(Cl)cc2Cl)nnc1SCc1c(Cl)cccc1Cl` (centres unmarked), the “hERG current change (%, negative = inhibition) at 10uM” value turned out to be -6.78%. In the case of `Cc1ccc2c(c1)c1c3n2CCN=C3CCC1.Cl` it was -76.3%. With `O=C1c2ccccc2C(=O)N1CCCc1nc2ccccc2c(=O)n1CCCn1ccnc1`, the “hERG current change (%, negative = inhibition) at 10uM” value is reported as -65%. In the case of `CN(C)CCCN(C(=O)c1ccc(C(=O)c2ccccc2)cc1)c1nc2cc3c(cc2s1)OCCO3.Cl` it was -50%; in that of `C=CCn1c(C)nnc1SCC(=O)Nc1nccs1`, 16.6%; in that of `COCCNS(=O)(=O)c1ccc(SC)cc1`, 10.2%. `CC(C)Nc1nnc(SCC(=O)N2CCN(C(=O)c3ccco3)CC2)s1`: the “hERG current change (%, negative = inhibition) at 10uM” value is -2.72%. In the case of `O=C(CCC(=O)N1CCOc2ccc(Cl)cc21)NCc1ccccc1`, the “hERG current change (%, negative = inhibition) at 10uM” value was -21.7%.

In the case of `Cc1cc(C(=O)CSc2cccc[n+]2[O-])c(C)n1-c1ccccc1`, the “hERG current change (%, negative = inhibition) at 10uM” value was 13.9%.

As to `O=C(Nc1ccccc1)c1ccc(Br)o1`, the “hERG current change (%, negative = inhibition) at 10uM” value was 3.15%. In the case of `O=C(Nc1ccccc1)c1cccc(S(=O)(=O)N2CCCCC2)c1` it was 0.607%. In the case of `COC(=O)C1=C(C)NC(C)=C(C(=O)O[C@@H]2CCCN(Cc3ccccc3)C2)[C@@H]1c1cccc([N+](=O)[O-])c1.Cl` it was 9.68%; in that of `COc1ccc(C(CC(=O)NCCN2CCOCC2)NS(=O)(=O)c2ccc(C)cc2)cc1` (centres unmarked), 5.28%; in that of `Cc1cc(C)nc(SCC(=O)Nc2ccc(S(=O)(=O)N3CCCCC3)cc2)n1`, -61.3%.

Regarding `CCCCc1cc(=O)oc2c(C)c(OCC(=O)NCCN3CCOCC3)ccc12`, the “hERG current change (%, negative = inhibition) at 10uM” value is -82.1%. On to `CCC(CC)C(=O)Nc1ccc(-c2cn3cccnc3n2)cc1`, for which the “hERG current change (%, negative = inhibition) at 10uM” value is given as 4.74%.

On to `COc1cccc(CN2CC(C(=O)N3CCCCCCC3)CCC2=O)c1` (centres unmarked), for which the “hERG current change (%, negative = inhibition) at 10uM” value is reported as -2.24%. Turning to `O=C(C[n+]1cccc(CNC(=O)c2ccc(OC(F)F)cc2)c1)c1ccccc1.[Cl-]`, the “hERG current change (%, negative = inhibition) at 10uM” value came out at -14.7%. In the case of `Cc1ccc(C(=O)NNC(=O)c2cccc(S(=O)(=O)N3CCN(c4ccccc4)CC3)c2)cc1` it was -25.4%.

Take `COc1ccc(S(=O)(=O)N2CCN(C(=O)c3ccc(C)o3)CC2)cc1`: the “hERG current change (%, negative = inhibition) at 10uM” value is listed as -5.16%.

On to `Cc1ccc(N2C(=O)CC(Nc3cccc4ccccc34)C2=O)cc1` (centres unmarked), for which the “hERG current change (%, negative = inhibition) at 10uM” value was 27.6%.

For the compound `COc1ccc(NC(=O)CN2C(=O)C(C)Oc3ccccc32)c(OC)c1` (centres unmarked), the “hERG current change (%, negative = inhibition) at 10uM” value is -10.4%.

As to `CC1(C)Cc2c(cnn2-c2cccc(F)c2)C(NC(=O)CSc2ccccn2)C1` (centres unmarked), the “hERG current change (%, negative = inhibition) at 10uM” value is given as -20.6%. In the case of `CCOC(=O)C1=C(C)NC(=O)NC1c1cc2c(cc1Br)OCO2` (centres unmarked) it was 6.32%.

The values are drawn from paper PMC4336329 (PLoS ONE, 2015).
